This passage reports growth results from PubChem BioAssay (NCI).

Among the test systems are SK-MEL-2 melanoma; SN12C renal; UO-31 renal; TK-10 renal; ACHN renal; CAKI-1 renal; A498 renal; CCRF-CEM leukemia; MOLT-4 leukemia; RPMI-8226 leukemia; OVCAR-8 ovarian; OVCAR-5 ovarian; OVCAR-4 ovarian; SK-OV-3 ovarian; IGROV1 ovarian; OVCAR-3 ovarian; HS 578T breast; NCI/ADR-RES ovarian; SR leukemia.
Assay in all cases: NCI-60 one-dose screen, 48 h (100 = growth as untreated, 0 = no growth, -100 = all killed)
Holding throughout (details): 10 µM unless noted

Each structure is given as a SMILES string. The panel holds about 83,000 compounds, 20% with a hit somewhere; the sample as a whole holds those more often.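 Negative percent growth values reflect cell death: -40 means 40% of the cells present at the start died, and -100 means all died.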 Values without a mark were called inactive. The source made the active and inactive calls. How the source made its calls: active means growth percent below 10; inactive means the rest.

With `C[C@]12CC[C@@H]3c4cc(OC(F)F)c(OS(N)(=O)=O)cc4CC[C@H]3[C@@H]1CC[C@@H]2OS(N)(=O)=O`, the growth is 36.1% in the assay on SK-MEL-2 melanoma; 42% with SN12C renal; 42.9% with UO-31 renal; 100% in the assay on TK-10 renal; 40.6% with ACHN renal; 39.1% with CAKI-1 renal. For the same compound, the growth is 94.8% in the assay with A498 renal; 22.9% in the assay on CCRF-CEM leukemia; 20.6% in the assay on MOLT-4 leukemia; 39.3% in the assay with RPMI-8226 leukemia; 46.2% in the assay with OVCAR-8 ovarian; 94.9% in the assay with OVCAR-5 ovarian. In addition, the growth with OVCAR-4 ovarian is 76.1%; in the assay with SK-OV-3 ovarian it was 44.7%; in the assay with IGROV1 ovarian, 47.6%; in the assay with OVCAR-3 ovarian, 16.2%; in the assay with HS 578T breast, 5.84% (active); in the assay on NCI/ADR-RES ovarian, 11.3%.

As to `O=C(Cc1ccc2c(c1)OCCO2)Nc1nc2ccc(F)cc2s1`, the growth is 70.5% in the assay with SK-MEL-2 melanoma; 70.5% in the assay with SN12C renal; 62.5% in the assay with UO-31 renal; 117% in the assay with TK-10 renal; 98% in the assay on ACHN renal; 111% in the assay on CAKI-1 renal. Moreover, the growth with A498 renal is 104%; in the assay with CCRF-CEM leukemia, 87.3%; in the assay with MOLT-4 leukemia, 95.1%; with SR leukemia, 103%; in the assay with OVCAR-8 ovarian it was 94.7%; in the assay with OVCAR-5 ovarian it was 90.3%. For the same compound, the growth was 96.4% with OVCAR-4 ovarian; 105% in the assay with SK-OV-3 ovarian; 48.3% in the assay with IGROV1 ovarian; 104% in the assay on OVCAR-3 ovarian; 106% in the assay on HS 578T breast; 99% in the assay on NCI/ADR-RES ovarian.

For the compound `O=c1ccn(Cc2cn(-c3c4ccccc4nc4ccccc34)nn2)c(=O)[nH]1`, the growth in the assay with SK-MEL-2 melanoma is 98%; in the assay on SN12C renal it was 92.7%; in the assay on UO-31 renal, 88%; in the assay on TK-10 renal, 93.8%; in the assay with ACHN renal, 95.4%; with CAKI-1 renal it was 96.8%. The growth was 81.8% with A498 renal; 83.9% in the assay on CCRF-CEM leukemia; 79.5% with MOLT-4 leukemia; 38.8% in the assay with SR leukemia; 87.3% in the assay with RPMI-8226 leukemia; 114% in the assay with OVCAR-5 ovarian. In addition, the growth in the assay on OVCAR-4 ovarian was 109%; with SK-OV-3 ovarian it was 90.9%; with IGROV1 ovarian, 80.9%; with OVCAR-3 ovarian, 110%; in the assay with HS 578T breast it was 94.6%; in the assay on NCI/ADR-RES ovarian, 108%.

As to `NC1=C(c2nn[nH]n2)C(c2ccccc2Cl)c2ccc3ccccc3c2O1` (centres undefined), the growth in the assay with SK-MEL-2 melanoma is 89.7%; in the assay with SN12C renal, 84%; in the assay with UO-31 renal it was 60%; with TK-10 renal, 74.9%; with ACHN renal, 77.5%; in the assay on CAKI-1 renal, 36.9%. Also, the growth with A498 renal is 48%; in the assay with CCRF-CEM leukemia it was 77.5%; with MOLT-4 leukemia, 70.9%; with RPMI-8226 leukemia it was 71.7%; in the assay on OVCAR-8 ovarian, 86%; in the assay with OVCAR-5 ovarian it was 109%. The growth in the assay with OVCAR-4 ovarian was 81.5%; in the assay on SK-OV-3 ovarian it was 86.2%; in the assay on IGROV1 ovarian, 63.2%; in the assay with OVCAR-3 ovarian, 69.6%; in the assay on HS 578T breast it was 80.3%; with NCI/ADR-RES ovarian, 55.9%.

With `Nc1nn(C(=O)Nc2ccc(Cc3ccccc3)cc2)c2ccc(Cl)cc12`, the growth in the assay on SK-MEL-2 melanoma is 68.7%; in the assay with SN12C renal, 64.2%; in the assay on UO-31 renal it was 43.5%; in the assay with TK-10 renal, 79.7%; in the assay on ACHN renal it was 39.9%; in the assay on CAKI-1 renal, 44%. In addition, the growth in the assay on A498 renal is 106%; in the assay with CCRF-CEM leukemia it was 74%; with MOLT-4 leukemia, 25.6%; in the assay on SR leukemia it was 71.7%; with OVCAR-8 ovarian, 72.5%; with OVCAR-5 ovarian it was 55.7%. The growth with OVCAR-4 ovarian was 54.3%; in the assay with SK-OV-3 ovarian it was 91%; with IGROV1 ovarian, 76.2%; in the assay on OVCAR-3 ovarian it was 76.7%; in the assay on HS 578T breast, 92.1%; in the assay on NCI/ADR-RES ovarian, 67%.

For the compound `Cc1ccc2nc(NC(=O)CSc3nc(Cl)c(C#N)c(-c4ccccc4)n3)sc2c1`, the growth in the assay on SK-MEL-2 melanoma was 102%; in the assay on SN12C renal, 98.2%; in the assay on UO-31 renal, 80.7%; in the assay with TK-10 renal, 107%; in the assay on ACHN renal, 102%; in the assay with CAKI-1 renal, 94.8%. The growth with A498 renal is 102%; in the assay with CCRF-CEM leukemia, 105%; with MOLT-4 leukemia, 104%; in the assay on RPMI-8226 leukemia, 96.9%; in the assay on OVCAR-8 ovarian it was 98.3%; in the assay with OVCAR-5 ovarian, 104%. In addition, the growth in the assay with OVCAR-4 ovarian was 105%; in the assay on SK-OV-3 ovarian, 95.7%; with IGROV1 ovarian, 93.3%; in the assay on OVCAR-3 ovarian, 107%; with HS 578T breast, 95.9%; in the assay on NCI/ADR-RES ovarian, 102%.

In the case of `COc1ccc(-c2nc(NN)c3c(C)nn(-c4ccc(F)cc4)c3n2)cc1`, the growth is 24.1% with SK-MEL-2 melanoma; 44.5% with SN12C renal; 51.2% in the assay on UO-31 renal; 77.3% in the assay with TK-10 renal; 40.2% with ACHN renal; 36.9% in the assay with CAKI-1 renal. In addition, the growth in the assay with A498 renal is 20.8%; with CCRF-CEM leukemia, 23.4%; in the assay with MOLT-4 leukemia, 37.5%; with SR leukemia, 28.3%; in the assay on RPMI-8226 leukemia, 54.8%; in the assay on OVCAR-5 ovarian it was 95.6%. Further, the growth in the assay with OVCAR-4 ovarian was 62.7%; in the assay with SK-OV-3 ovarian, 29.4%; with IGROV1 ovarian, 51.2%; with OVCAR-3 ovarian it was 12%; with HS 578T breast it was 25%; in the assay on NCI/ADR-RES ovarian, 34.7%.

On to `Cc1cc(=O)oc2cc(OC(=O)CN3CCN(C)CC3)ccc12`, for which the growth is 106% in the assay on SK-MEL-2 melanoma; 96.6% in the assay on SN12C renal; 92.8% with UO-31 renal; 109% in the assay on TK-10 renal; 103% in the assay on ACHN renal; 85.8% in the assay on CAKI-1 renal. Also, the growth with A498 renal was 97.2%; in the assay on CCRF-CEM leukemia, 98.7%; in the assay on MOLT-4 leukemia, 101%; in the assay on RPMI-8226 leukemia, 103%; with OVCAR-8 ovarian, 103%; with OVCAR-5 ovarian it was 101%. Moreover, the growth was 96.6% in the assay with OVCAR-4 ovarian; 107% with SK-OV-3 ovarian; 115% in the assay with IGROV1 ovarian; 105% in the assay on OVCAR-3 ovarian; 97.9% in the assay on HS 578T breast; 105% with NCI/ADR-RES ovarian.
